# About 1,000 (77%) of roughly 1,300 compounds were called active. Another 7% or so got no clear call; they are omitted. Calls follow the shape of the dose curve; as a rule, active = well fitted inhibition curve with a large enough effect; inconclusive = small, poorly fitted or top-dose-only effect; inactive = no such curve, though single readings can be large or run the other way. So high a share suggests a set chosen from earlier hits. The list shows a part of the results.
# Test: qHTS of small molecules that selectively kill Giardia lamblia: Hit Validation.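 Also: viability measured as ATP content by luminescence so killing lowers signal; nearly all actives have a fitted effect of over 65% in size.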
# Conditions: Giardia lamblia trophozoite viability, dose-response; series mostly up to 38.3 µM; activity change, negative = killing: at the top concentration
# Excerpt: Giardia lamblia is a human pathogen afflicting impoverished nations, and the most common cause of outbreaks of diarrhea in the United States. Giardia has been classified by the CDC as a category B bioterrorism organism. The favored anti giardiasis drugs in the US are metronidazole or tinidazole, compounds that have undesirable side effects. Moreover, increasing resistance to drug regimes and recurrence are a concern. It is thus clear that alternative drug treatments are needed.
# In a collaboration between the University of Maryland, College Park and the NIH Chemical Genomics Center, a bioluminescence Giardia viability assay based on the trophozoites' ATP content was developed. This assay is suitable for high throughput screening, and miniaturized the assay for compound screening in 1536-well plates. The goal of the project is to screen the Molecular Libraries Small Molecule Repository (MLSMR) for compounds that selectively kill Giardia trophozoites.
# NIH Chemical Genomics Center [NCGC]
# NIH Molecular Libraries Probe Centers Network [MLPCN]
# Assay Submitter (PI): Osnat Herzberg, University of Maryland, College Park, MD.
# 1. Dispense 2 ul/well media
# 2. Dispense 23 nl/well compounds
# 3. Dispense 4 ul/well Giardia trophozoites at a concentration of 100 cells/well
# 4. Incubate 48 hrs at 37 deg C anaerobically
# 5. Dispense 4 ul/well ATPLite 1-Step Luminescence assay kit
# 6. Incubate 15-30 min at room temperature
# 7. Read luminescence signal on ViewLux plate reader
# % is scaled to controls: 0 for no effect and ±100 for the full control effect; potency is read from the fitted curve at half-maximal effect.
Compound,Potency,"activity change, negative = killing"
CC1Oc2cc3c(-c4c(O)cc(O)c5c(O)c6c(cc45)OC(C)C(C)C6=O)c(O)cc(O)c3c(O)c2C(=O)C1C (centres undefined),1030 nM (active),
Cc1cccc(-n2c(/C=C/c3ccc([N+](=O)[O-])o3)nc3ccccc3c2=O)c1,1630 nM (active),
O=[N+]([O-])c1oc2ccc3ccccc3c2c1CCO,51.6 nM (active),
COC(COC(N)=O)C1=C(N2CC2)C(=O)C(C)=C(N2CC2)C1=O (centres undefined),729 nM (active),
CCn1nc(/C=C/c2ccccc2)nc2c(=O)n(C)c(=O)nc1-2,146 nM (active),
C[C@@H]1C[C@@H]([C@H](O)CC2CC(=O)NC(=O)C2)C(=O)[C@@H](C)C1,183 nM (active),
CN(C)C(=O)Oc1ccc(Br)c2ccccc12,,12.9% (inactive)
NN=C(N)N,,-24.8% (inactive)
ClCCOCCCl,,-5.76% (inactive)
Cc1ncc([N+](=O)[O-])n1CCOC(N)=O,3260 nM (active),
Cc1cc([N+](=O)[O-])c2ccccc2[n+]1[O-],206 nM (active),
COC(=O)C12OCC34C(CC5C(C)=C(O)C(=O)CC5(C)C3C(O)C1O)OC(=O)C(OC(=O)/C=C(\C)C(C)C)C24 (centres undefined),579 nM (active),
O=[N+]([O-])c1cc([As](=O)(O)c2ccc(O)c([N+](=O)[O-])c2)ccc1O,818 nM (active),
CCOc1ccc(-c2cc(C(=O)N3CCC4(CC3)OCCO4)c3ccccc3n2)cc1,7290 nM (active),
c1ccc2c(c1)[I+]c1ccccc1-2,146 nM (active),
CN(c1ccccc1)c1ccc([N+](=O)[O-])c2nonc12,410 nM (active),
COc1ccc(C[C@H]2NC[C@H](O)[C@H]2OC(C)=O)cc1,650 nM (active),
COc1ccc(OC(=O)N2C/C(=C/c3ccccc3)C(=O)/C(=C\c3ccccc3)C2)cc1,1160 nM (active),
C[N+]12CCC(CC1)C(=C(c1ccccc1)c1ccccc1)C2,,-5.4% (inactive)
CC(=O)OC[C@]12CCC(C)=C[C@H]1O[C@@H]1[C@H](O)[C@@H](OC(C)=O)[C@@]2(C)[C@]12CO2,5160 nM (active),
CCCCn1c(=O)c(C(=O)NCc2ccccc2OC)c(O)c2ccccc21,,-4.32% (inactive)
CC1CC(C)(O)CC(C(O)CC2CC(=O)NC(=O)C2)C1=O (centres undefined),146 nM (active),
Cc1nnc2ccc(-c3cccc(C(F)(F)F)c3)nn12,,-28.2% (inactive)
CCOC(=O)C1CCCN(c2ccc([N+](=O)[O-])c3nonc23)C1 (centres undefined),1160 nM (active),
CNC(=O)Oc1cccc(-c2cn3cc(Cl)ccc3n2)c1,2050 nM (active),
CN1CCN(c2ccc([N+](=O)[O-])c3cccnc23)CC1,1030 nM (active),
Cc1ncc([N+](=O)[O-])n1CCOc1nonc1N,1030 nM (active),

Compound,Potency,"activity change, negative = killing"
O=c1c2ccccc2nc(/C=C/c2ccc(O)cc2)n1-c1cccc(O)c1,,-17.3% (inactive)
COC(/C(C)=C/C=C/C(C)=C/c1coc(C)n1)C(C)C1CC(O)C2(C)OC2C=CC(C)C2CC(CC(=O)O2)CC2OC2C(=O)O1 (centres undefined),23.1 nM (active),
COC1/C=C/C=C(\C)Cc2cc(O)c(Cl)c(c2)N(C)C(=O)CC(OC(=O)C(C)C)C2(C)OC2C(C)C2CC1(O)NC(=O)O2 (centres undefined),460 nM (active),
COC12C(COC(N)=O)C3=C(C(=O)C(C)=C(N)C3=O)N1CC1C2N1C (centres undefined),5790 nM (active),
O=[N+]([O-])c1ccc(-c2ccccc2)c([As](=O)(O)O)c1,259 nM (active),
CC1CN(c2ccc([N+](=O)[O-])c3cccnc23)CC(C)N1 (centres undefined),1300 nM (active),
COC(=O)c1nc(-c2ccc3c(n2)C(=O)C(N)=C(OC)C3=O)c(N)c(-c2ccc(OC)c(OC)c2O)c1C,2590 nM (active),
Cc1nc2c(=O)n(C)c(=O)nc-2n(C)n1,259 nM (active),
CN1CCCN(c2ccc([N+](=O)[O-])nc2)CC1,6500 nM (active),
Cc1nc2ccccc2c(=O)n1-c1cc([N+](=O)[O-])cc([N+](=O)[O-])c1,10300 nM (active),
O=c1c2ccccc2nc(/C=C/c2ccc([N+](=O)[O-])o2)n1-c1ccc(O)cc1,290 nM (active),
Fc1ccc(C2NCCc3[nH]cnc32)cc1 (centres undefined),,10.2% (inactive)
Cn1nc(-c2ccccc2)nc2c(=O)n(C)c(=O)nc1-2,163 nM (active),
c1ccc2c(c1)[IH]c1ccccc1-2,460 nM (active),
O=[N+]([O-])c1ccc(O)c([N+](=O)[O-])c1,2310 nM (active),
NC(=O)c1cc(N2CC2)c([N+](=O)[O-])cc1[N+](=O)[O-],650 nM (active),
Cc1ccc(-c2nc3c(=O)n(C)c(=O)nc-3n(C)n2)cc1,103 nM (active),
CC(=O)OC1(C)CC(C)C(=O)C(C(O)CC2CC(=O)NC(=O)C2)C1 (centres undefined),18.3 nM (active),
Cc1ccc(C(c2nnnn2Cc2ccccc2)N2CC=C(c3ccc(F)cc3)CC2)cc1 (centres undefined),,6.65% (inactive)
CC(C)(O)C1C2OC(=O)C1C1(O)CC3OC34C(=O)OC2C14C (centres undefined),,2.07% (inactive)
CC1CC(C)CC(C)C(O)C(C#N)=CC=CCC(C2CCCC2C(=O)O)OC(=O)CC(O)C(C)C1 (centres undefined),326 nM (active),
COc1ccc(CC2NCC(O)C2OC(C)=O)cc1 (centres undefined),1030 nM (active),
CC1=C(N2CC2)C(=O)C(CO)=C(N2CC2)C1=O,115 nM (active),
C=CC1CN2CCC1CC2[C@@H](OC(=O)c1ccc(OC)cc1)c1ccnc2ccccc12 (some centres undefined),818 nM (active),
[Hg+][c]1ccccc1,4100 nM (active),
O=[N+]([O-])c1cc([As](=O)(O)O)ccc1O,5790 nM (active),
C[C@H]1C[C@@H](C)C(=O)[C@@H]([C@H](O)CC2CC(=O)NC(=O)C2)C1,72.9 nM (active),

# — PubChem BioAssay AID588397 (National Center for Advancing Translational Sciences (NCATS), 2011)
